High-throughput results from PubChem.
An excerpt weighted towards active compounds, which were near 2.3% of everything screened.
PME-1 inh: blocks human protein phosphatase methylesterase 1; Q9Y570; recombinant PME-1, FP-Rh probe fluorescence polarization; inhibition, % at 5.9 µM; actives 0.53% (n = 320,000);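 active = inhibition above the campaign mean of all compounds plus 3 SD, cut at about 26% in these data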;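 also: competitive labeling of PME-1 active site by serine hydrolase directed probe; 0% = PME-1 with DMSO and 100% = wells lacking PME-1 enzyme; inhibitors block probe labeling so polarization falls and inhibition rises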
GSTO1 inh: blocks human GSTO1 in RBBP9 counter-screen; P78417; actives 1.1% (n = 300,000); recombinant GSTO1, activity-based probe fluorescence polarization; inhibition, % at 5.96 µM; AID 1974;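 active = inhibition above the campaign mean inhibition plus 3 SD, cut at about 35% in these data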;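 also: 0% = GSTO1-1 with DMSO and 100% = wells lacking GSTO1-1 enzyme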
Target sequence (P78417 whole entry, looked up): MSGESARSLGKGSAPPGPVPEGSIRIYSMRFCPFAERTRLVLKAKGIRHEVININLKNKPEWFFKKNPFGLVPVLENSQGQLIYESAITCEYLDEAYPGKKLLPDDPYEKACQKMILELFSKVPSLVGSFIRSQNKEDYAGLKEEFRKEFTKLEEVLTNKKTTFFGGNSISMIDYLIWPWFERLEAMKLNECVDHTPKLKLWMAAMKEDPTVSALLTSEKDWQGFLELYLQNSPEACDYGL
Fam108B inh: Fam108B inhibition, counter-screen for RBBP9 inhibitors. inhibition, % at 9.51 µM. actives 0.33% (n = 300,000). recombinant Fam108B, FP-Rh probe fluorescence polarization;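 active = inhibition above the screen mean inhibition plus 3 SD, computed separately per campaign, cut at about 18% in these data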;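 also: inhibitors lower polarization as less probe binds the enzyme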
pPAFAH FP inh: pPAFAH (human) enzyme inhibition. Q13093. recombinant pPAFAH, FP-rhodamine probe fluorescence polarization. inhibition, % at 3.39 µM. actives 1.5% (n = 330,000). AID 463082;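 active = inhibition above the mean inhibition across the screen plus 3 SD, cut at about 25% in these data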;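 also: inhibitors block binding of the rhodamine activity-based probe so polarization drops; 0% = enzyme with DMSO and 100% = wells lacking pPAFAH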
Target sequence (Q13093 whole entry, looked up): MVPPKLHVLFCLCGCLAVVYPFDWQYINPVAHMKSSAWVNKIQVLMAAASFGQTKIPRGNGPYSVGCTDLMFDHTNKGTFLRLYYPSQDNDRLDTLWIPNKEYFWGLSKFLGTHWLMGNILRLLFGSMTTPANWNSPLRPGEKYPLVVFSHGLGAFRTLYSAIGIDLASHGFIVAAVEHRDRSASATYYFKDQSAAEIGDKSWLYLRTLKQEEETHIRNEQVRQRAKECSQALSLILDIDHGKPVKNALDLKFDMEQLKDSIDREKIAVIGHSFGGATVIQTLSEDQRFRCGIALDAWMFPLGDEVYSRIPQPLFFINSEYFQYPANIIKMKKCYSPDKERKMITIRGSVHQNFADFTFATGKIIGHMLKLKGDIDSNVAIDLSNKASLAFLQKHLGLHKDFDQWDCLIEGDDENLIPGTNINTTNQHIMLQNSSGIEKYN
PAD4 FP inh: PAD4 (human) enzyme inhibition. recombinant PAD4, RCA probe fluorescence polarization. inhibition, % at 6.36 µM. actives 0.41% (n = 330,000). AID 485272;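 active = percent inhibition above a cutoff equal to the mean of all tested compounds plus 3 SD, cut at about 15% in these data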;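 also: 0% = PAD4 with RCA probe and DMSO and 100% = probe without PAD4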
* marks the source's active call; other numbers are inactive results; . = not tested or not shown.

SMILES	PME-1 inh	GSTO1 inh	Fam108B inh	pPAFAH FP inh	PAD4 FP inh
O=C(NCc1ccc2c(c1)OCO2)c1ccc(CS(=O)(=O)Cc2cccc(Cl)c2)o1	-4.6	1.2	-3.1	25.0*	-3.1
CC(C)c1onc(C(=O)NC2CCCCC2)c1[N+](=O)[O-]	1.4	36.9*	0.1	1.8	5.7
CCCCc1ccc(Nc2nc(CCC)cc(=O)[nH]2)cc1	-0.8	-8.7	1.2	28.7*	-4.5
O=C(Nc1sc2c(c1C(=O)NCC(O)CO)CCCC2)c1ccccc1 (centres undefined)	9.0	1.8	-1.1	5.3	-8.0
CCN(CC)c1ccc(NC(=O)CSc2ccsc2[N+](=O)[O-])c(C)c1	-2.7	17.8	9.7	28.1*	0.2
O=C(NCCNC(=O)c1ccccc1Cl)c1ccco1	2.2	1.2	-3.3	2.1	2.3
CN(c1cccc(NC(=O)CSc2ccc(Cl)cc2)c1)S(C)(=O)=O	0.6	5.6	-4.2	29.4*	-8.2
CC1(C)OC(=O)C(=Cc2ccc(-c3ccc(Cl)c(C(=O)O)c3)o2)C(=O)O1	-0.5	11.2	1.9	9.2	-2.1
FC(F)(F)c1cccc(N2CCN(C(=S)NCC3CCCO3)CC2)c1 (centres undefined)	0.9	3.2	2.8	30.3*	-3.2
COc1ccc(Cc2nnc(SCC(=O)c3ccc(OC)cc3)o2)cc1	3.2	36.7*	-3.5	-0.6	-1.1
O=C(O)C1=C[C@H](c2ccc(F)cc2)C[C@H](OCCCCO)O1	3.8	6.5	-2.1	1.9	-1.1
CC(/C=C1\SC(=S)N(CCCC(=O)Nc2ccc(C(=O)O)c(O)c2)C1=O)=C\c1ccccc1	-20.4	-11.0	1.7	30.8*	-2.6
CC(C)C[C@H](NC(=O)C1CC(=O)N(c2ccc3c(c2)OCO3)C1)C(=O)NC1CCCCC1 (some centres undefined)	0.6	1.7	2.5	3.3	2.1
O=C(O)CCc1ccc(-c2ccccc2)n1Cc1ccco1	-3.4	2.3	-2.1	15.5	1.3
CCC(=O)N1c2ccccc2NC2=C(C(=O)CC(C)(C)C2)C1c1ccc(O)c(OC)c1 (centres undefined)	-1.8	3.4	-2.4	-0.8	-1.2
COc1ccccc1-c1nnc(Nc2nc3c(OC)cccc3s2)o1	31.1*	-11.4	8.2	12.8	-4.5
CCOC(OCC)c1cn(Cc2ccc3c(c2)C(=O)c2ccccc2C3=O)nn1	3.0	13.2	3.8	9.8	5.5
O=C(CSc1cccc(C(F)(F)F)c1)Nc1cc(S(=O)(=O)N2CCCC2)ccc1Cl	48.6*	-3.7	-5.5	9.8	0.9
O=C(Nc1ccc2[nH]c3c(c2c1)CCCC3)c1ccco1	3.2	34.9*	4.0	13.3	-2.4
CC/C(=N\OC(=O)c1ccc(OC(C)C)cc1)c1ccc(C)cc1	-5.2	0.1	-1.7	28.9*	-2.6
O=C1c2ccccc2C(=O)N1CSc1nnnn1-c1ccccc1	-2.1	37.1*	0.5	1.7	0.3
NC(=O)Cc1ncc(C(F)(F)F)cc1Cl	-5.7	6.1	-1.1	8.2	-5.0
CCOc1ccc(CCNC(=O)Cc2ccc(NC3=NC4CS(=O)(=O)CC4S3)cc2)cc1OCC (centres undefined)	-2.1	-3.7	-1.1	0.9	4.2
Cc1cc(C)nc(SCC(CSc2nc(C)cc(C)n2)C(=O)O)n1	-2.7	7.1	5.0	-10.3	-0.6
Cc1ccc(CN2CCSc3ccc(C(=O)NC4CCCC4)cc32)cc1	-0.1	1.8	1.7	-1.3	-1.9
SMILES	PME-1 inh	GSTO1 inh	Fam108B inh	pPAFAH FP inh	PAD4 FP inh
C[C@H](CO)N1C[C@H](C)[C@@H](CN(C)S(=O)(=O)c2cn(C)cn2)Oc2c(NS(=O)(=O)c3cn(C)cn3)cccc2C1=O	.	.	.	3.8	-1.7
Cc1c(C(=O)N/N=C/C(C)C)[nH]c2c([N+](=O)[O-])cccc12	2.2	1.7	-3.3	-7.8	-4.3
Cc1ccc(CN2CCSc3ccc(C(=O)NCC4CCCO4)cc32)cc1 (centres undefined)	7.1	-2.4	0.8	33.4*	-2.1
O=C(CNC(=S)N(Cc1ccccc1F)C1CCCCC1)NCC1CCCO1 (centres undefined)	5.2	11.3	7.7	1.4	1.5
Cc1ccc(S(=O)(=O)N2Cc3ccccc3CC2C(=O)Nc2ccc3c(c2)OCO3)cc1 (centres undefined)	-4.9	-9.1	3.5	28.2*	-1.9
CC(=O)Nc1ccc(S(=O)(=O)N2CCCC2C(=O)Nc2ccc3c(c2)OCCO3)cc1 (centres undefined)	-3.7	5.2	-0.6	2.5	0.3
COc1ccccc1NC(=O)C1CCN(C(=O)NCc2ccccc2)CC1	0.8	1.6	-2.3	31.8*	-2.0
Cc1ccccc1Nc1nc(NCc2ccco2)c2ccccc2n1	5.4	24.1	3.2	-1.7	-5.3
CCOC(=O)c1oc2ccccc2c1CN1CCCCC1	0.4	7.0	1.4	4.0	-0.2
Cc1ccc(C(=O)CCC(=O)OCC(=O)Nc2ccccc2SCC#N)cc1	8.6	.	.	26.5*	-0.8
COc1ccc(OC)c(Nc2nc(NCc3ccco3)c3ccccc3n2)c1	24.6	-10.1	11.8	25.5*	-3.0
C=CCn1c(SCC(=O)c2ccc(O)c(O)c2)nnc1-c1ccc(C)cc1	6.7	.	.	27.7*	4.3
Cc1ccc2nc(NC(=O)c3ccc(OCC4CCCO4)cc3)sc2c1 (centres undefined)	-6.1	-9.3	-2.3	26.7*	-0.3
Cc1ccc(NS(=O)(=O)c2ccc3c(c2)C(=O)c2ccccc2C3=O)c(C)c1	31.7*	9.9	8.9	32.0*	4.4
O=C(c1cc(COc2ccc(F)cc2Cl)on1)N1CCN(C2CCCCC2)C(=O)C1	8.4	1.5	1.2	4.5	-0.5
N#C/C(=C/c1ccc(N2CCCC2)c([N+](=O)[O-])c1)c1nc2ccccc2[nH]1	28.9*	-2.7	3.8	3.8	-2.3
O=c1[nH]c(C2CCCN(S(=O)(=O)c3ccccc3)C2)nc2c1nnn2Cc1ccccc1 (centres undefined)	33.0*	17.4	1.1	3.8	-2.1
Cc1ccc(NS(=O)(=O)c2ccc(NC(=O)CSc3ccc(Cl)cc3)cc2)c(C)c1	-13.6	-7.4	-3.8	33.4*	3.2
COC(=O)C1(c2ccccc2)NC(c2ccc(O)cc2)C2C(=O)N(c3ccc4c(c3)OCO4)C(=O)C21 (centres undefined)	1.8	-4.9	1.4	-2.8	-4.0
COC(=O)CNC(=O)c1sc2ncn(CC(=O)Nc3ccc(C)c(Cl)c3)c(=O)c2c1C	-4.7	-1.6	-1.3	-1.6	-0.4
Oc1ccccc1OCc1nc2ccccc2s1	2.2	4.4	-4.5	2.6	1.2
COc1cccc(Cn2nnc3c(=O)[nH]c(C4CCCN(C(=O)c5ccccc5Cl)C4)nc32)c1 (centres undefined)	57.6*	3.7	-5.3	2.3	-2.8
CCCC(=O)Nc1nc(C)c(-c2csc(Nc3cc(OC)ccc3OC)n2)s1	19.9	-0.2	10.4	28.8*	-2.3
COc1cccc2sc(Nc3nnc(-c4ccccc4Cl)o3)nc12	22.3	-27.7	4.9	15.8	-5.1
CCOC(=O)CNC1CC(=O)N(c2ccc(Br)cc2)C1=O (centres undefined)	-0.2	5.7	-1.1	-2.4	2.8
CCNc1c(NS(=O)(=O)c2ccc(OC)cc2)c(=O)oc2ccccc12	-2.2	-1.1	-4.0	2.3	-0.2
